# Laboratory results reported in PubChem BioAssay AID686940 (The Scripps Research Institute Molecular Screening Center, 2013).
# Among all 370,000 compounds or so, about 2,600 (0.7%) were called active. For the sample, actives were picked, then their nearest neighbours and some compounds at random. A number with no mark means an inactive call.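 The calls were made as follows: active = inhibition above a per-plate cutoff, mean inhibition of test wells between control levels plus 3 SD (cut at about 38% in these data); inactive = the rest.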
# Target: COUP transcription factor 2 (Homo sapiens) (UniProt P24468)
# Test: NR2F2 transcriptional activity inhibitors, primary screen, cell-based, luciferase reporter, HEK293T, luminescence (AID 686940);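 also: cells cotransfected with COUP-TFII expression vector driving the NGFI-A reporter; 0% = median of COUP-TF2 test wells and 100% = reporter-only cells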
# Details: HEK293T NGFI-A luciferase reporter, at 8.6 µM, active compounds read high
# Chain of COUP transcription factor 2 (Homo sapiens) (P24468 whole entry, looked up): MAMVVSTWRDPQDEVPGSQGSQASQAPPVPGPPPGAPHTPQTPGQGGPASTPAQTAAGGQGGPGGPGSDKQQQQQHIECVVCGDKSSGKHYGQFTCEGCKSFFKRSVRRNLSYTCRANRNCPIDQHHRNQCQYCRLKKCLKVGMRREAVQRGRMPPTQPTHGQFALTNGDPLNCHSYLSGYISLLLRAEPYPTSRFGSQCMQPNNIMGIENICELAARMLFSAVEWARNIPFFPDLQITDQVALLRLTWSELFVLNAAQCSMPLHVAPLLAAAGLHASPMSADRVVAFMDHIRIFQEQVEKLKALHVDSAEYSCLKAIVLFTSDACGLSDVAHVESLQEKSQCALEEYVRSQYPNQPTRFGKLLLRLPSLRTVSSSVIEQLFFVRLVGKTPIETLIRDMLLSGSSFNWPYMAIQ
row,Compound,inhibition
1,O=C(NC1CCCC1)C1CSCCS(=O)(=O)N1Cc1ccccc1 (stereo not given),0.16%
2,O=C(Nc1cc(Cl)cc(Cl)c1)OCCN1CCCC12CCC(c1ccccc1)CC2 (stereo not given),2%
3,COc1ccc(C2Nc3ccccc3C(=O)N2Cc2cccs2)cc1COc1c(C)cccc1C (stereo not given),14%
4,Cc1ccc(-c2nnc(SCC(=O)Nc3ccc(Oc4ccccc4)cc3)n2Cc2ccco2)cc1,13.6%
5,O=S1(=O)c2ccc(N3CCN(Cc4ccccc4F)CC3)cc2Oc2ccccc2CN1Cc1cn(Cc2ccc(Cl)cc2)nn1,-6.71%
6,FC(F)(F)c1cccc(Cn2ccc3ccc(-c4ccc5ccn(Cc6ccccc6)c5c4)cc32)c1,6.43%
7,Cc1ccc(S(=O)(=O)N2CCC3(CC2)OCCO3)c(C)c1,0.83%
8,Cc1ccccc1CN1CCCCC(NC(=O)c2cccc(C#N)c2)C1=O (stereo not given),-2.68%
9,Cc1ccc(-c2cn3cc(C)ccc3n2)cc1,73% (active)
10,COc1ccc(S(=O)(=O)N2C[C@H]3CON(C)[C@H]3C[C@H]2c2cccc(Br)c2)cc1,10.7%
11,O=C(NCc1ccncc1)C(=O)NCc1ccco1,2.85%
12,CCCCCc1c(-c2cccc(Br)c2)ncn1CCc1ccccc1OC,6.5%
13,CC(=O)Nc1nc2ncccn2c1-c1ccc(C(F)(F)F)cc1,4.78%
14,CC(C)(C)OC(=O)NCc1cc(F)ccc1/C=C/S(=O)(=O)NCCc1ccccc1,9.33%
15,NC(=O)c1sc2nc3c(c(-c4ccccc4)c2c1N)CCC3,57.2% (active)
16,O=C(c1c(F)cccc1F)N1CCN(S(=O)(=O)c2ccc3c(c2)OCCO3)CC1,38.1% (active)
17,Cc1ccc(F)cc1NC(=O)CSCc1c(C)noc1C,2.99%
18,COC(=O)C[C@@H]1CC[C@@H]2[C@H](COc3ccc(NC(=O)c4cccc(F)c4)cc3C(=O)N2C)O1,-0.62%
19,O=C(CSc1nc2ccccc2s1)N=Nc1c(O)[nH]c2ccccc12,8.58%
20,Cc1ccc(C)c(N2CCN(C(=O)Cn3ncn4cccc4c3=O)CC2)c1,10.1%
21,COC(=O)[C@]1(S(=O)(=O)c2ccccc2)C[C@@H]2ON=C(c3ccc(OC)cc3)[C@@H]2C1,3.59%
22,N#Cc1ccccc1OC[C@@H](O)CN1CCC(C(O)(c2ccccc2)c2ccccc2)CC1,-5.47%

row,Compound,inhibition
1,CN(Cc1cccnc1)C(=O)c1cc(COc2ccc3ncccc3c2)on1,64.7% (active)
2,COc1ccc2c(C(C)c3ccc(N)cc3)cn(C)c2c1 (stereo not given),-15.8%
3,Cc1nc(-c2ccc(Cl)cc2)sc1C1(C)CC(c2ccccc2F)=NO1 (stereo not given),-23.8%
4,COc1ccc(-c2nnc(SCC(=O)c3ccc4c(c3)OCCO4)o2)cc1,17.8%
5,COc1cc(/C=C/C(=O)n2cnc3ccccc32)cc(OC)c1OC,47.1% (active)
6,CCOc1ccc(Br)cc1CSC(=N)N,22.1%
7,FC(F)(F)c1cccc(NC(=S)OC2CCC23CCC(c2ccccc2)CC3)c1 (stereo not given),-0.26%
8,COc1cccc(CNc2nc(NCc3cccs3)nc3ccsc23)c1,45.6% (active)
9,O=C(NC1CCCCN(Cc2cccc(C(F)(F)F)c2)C1=O)c1ccccc1I (stereo not given),22.4%
10,COc1cccc2c1C(=O)c1c(O)c3c(c(O)c1C2=O)CC(O)(C(C)=NNC(=O)c1ccc(Cl)c(Cl)c1)CC3OC1CC(N)C(O)C(C)O1 (stereo not given),52.1% (active)
11,COc1cccc(CNc2nc3cc(-c4csc5ccccc45)sc3c(=O)n2C)c1,5.09%
12,Cc1nn(C(C)C(=O)NCCC2=CCCCC2)c(=O)c2nn(-c3ccccc3)c(C)c12 (stereo not given),-2%
13,O=C(NC1CCC1)c1ccc(C#CC2CC2)cn1,-23.3%
14,O=C(C1CCCN1S(=O)(=O)c1ccccc1)N1CCc2ccccc2C1 (stereo not given),7.01%
15,O=C(Nc1ccc(Cl)c(Cl)c1)N1CC=C(c2ccccc2)CC1,-16.9%
16,COc1cc(C(=O)Nc2cc(C(F)(F)F)ccc2N2CCOCC2)ccc1O,-16.6%
17,COc1ccc(C(=O)OCCN(C)C2CN(Cc3cn(Cc4cccc(C)c4)nn3)S(=O)(=O)C2)cc1OC (stereo not given),-14.5%
18,COc1ccc(CNc2ncnc3ccccc23)cc1,56.7% (active)
19,Cn1nccc1C(=O)NC1CCCc2c1cnn2-c1ccccc1F (stereo not given),63.7% (active)
20,COc1ccc(Cn2cc(CN3[C@@H](CC(C)C)COc4cc(Br)ccc4S3(=O)=O)nn2)cc1,0.76%
21,O=C(OC12CCCN(C1)/C(=C/c1cccnc1)C2)C1CCCC1 (stereo not given),0.25%
22,COC(=O)C1CN(CCc2ccccc2)CCS(=O)(=O)N1Cc1ccc(F)cc1 (stereo not given),3.48%

row,Compound,inhibition
1,CCOC(=O)[C@]12CCCC=C1N(Cc1ccc(OC)cc1)C(=O)[C@@H]2CC(=O)NCc1cccs1,6.16%
2,CCOC(=O)[C@]12CCCCC/C=C\1N(Cc1ccc(OC)cc1)C(=O)[C@H]2CC(=O)NCCCN1CCCC1=O,1.89%
3,COc1cccc(Cn2cc(COC(=O)Nc3ccc(F)cc3)nn2)c1,-23.7%
4,Cc1ccccc1NC(=O)COC(=O)c1ccc(Sc2ncn[nH]2)c([N+](=O)[O-])c1,13.4%
5,CCCC[C@H](C(=O)N(CC)c1ccccc1)[C@@H](O)c1ccc2ccccc2c1,-0.42%
6,CCOc1ccc(-n2c(SCC(=O)Nc3cc(C)c(NC(=O)c4ccccc4)cc3OC)nnc2-c2cccs2)cc1,27.9%
7,COCC1CCCCN1C(=O)c1cc(COc2ccc(C)c(C)c2)on1 (stereo not given),-30%
8,Cc1ccc(F)cc1NC(=O)Cc1nn(C)c(=O)c2ccccc12,54.3% (active)
9,Cc1ccc(Cn2cc(CN3[C@@H](CC(C)C)COc4ccc(Cl)cc4S3(=O)=O)nn2)cc1,-4.67%
10,CCN(CC)P(=O)(C(NC(=O)OC)C(F)(F)C(F)(F)C(F)(F)C(F)F)N(CC)CC (stereo not given),98.4% (active)
11,C=C(C)C#CC(Cc1ccccc1)NCC1CC1 (stereo not given),7.7%
12,CCCCN1C(=O)C(=O)N(CC(=O)Nc2cccc(C(C)=O)c2)C1=O,0.73%
13,Fc1ccc(-c2csc(-c3ccc(C4SCCS4)cc3)n2)cc1F,3.02%
14,Cc1ccc(CSc2nnc(SCC(=O)NN=Cc3cc(Br)ccc3F)s2)cc1,-3.85%
15,Cc1ccc(-n2c(SCC(=O)Nc3ccc(S(=O)(=O)Nc4nccs4)cc3)nnc2-c2ccccn2)cc1,-5.91%
16,CCN(CC)C(=O)CC[C@H]1CC[C@]2(CCCN(Cc3ccc(Cl)cc3)C2)O1,-15.6%
17,Cc1ccc(Cn2cc(CN3[C@@H](C)COc4cc(Br)ccc4S3(=O)=O)nn2)cc1,7.53%
18,Cc1ccc(Cn2cc(COC(=O)N(C)Cc3ccccc3)nn2)cc1,4.98%
19,Cc1ccc(NC(=O)C2CC(=O)N(c3ccc4c(c3)OCCO4)C2)cc1S(=O)(=O)N1CCCCCC1 (stereo not given),42.3% (active)
20,COc1ccc(CSc2nnc(SCC(=O)Nc3ccccc3C(F)(F)F)s2)cc1,-6.32%
21,COc1ccc(C2(CNC(=O)Cc3ccc(OC)c(OC)c3)CCCC2)cc1,-3.38%
22,O=C(NCc1cccc(C(F)(F)F)c1)c1cccc(S(=O)(=O)N2CCN(Cc3ccccc3)CC2)c1,-3.7%

row,Compound,inhibition
1,O=C(Nc1ccc(Br)cn1)C1CCN(S(=O)(=O)c2cccs2)CC1,48.1% (active)
2,CCCCNC(=O)C[C@H]1C[C@@]2(C(=O)OC)C(=C[C@H](COCc3ccccc3)O[C@@H]2C)N(Cc2ccc(Cl)cc2Cl)C1=O,1.56%
3,CCN(CC)S(=O)(=O)c1ccc(N(C)CCc2ccc(OC)c(OC)c2)nc1,-0.82%
4,CC(C)(C)c1cc(C(=O)NN)n(Cc2ccc(Cl)cc2Cl)n1,12.5%
5,O=C(CSc1nc2c(c(=O)[nH]1)CCCC2)N1CCCCC1,-26.3%
6,COC(=O)c1cccc(Cn2ccc3ccc(-c4ccc5ccn(C(=O)c6ccccc6C)c5c4)cc32)c1,-1.59%
7,COCCCNC(=O)C[C@H]1C[C@@]2(C(=O)OC)C(=C[C@H](C(C)(C)C)O[C@@H]2C)N(Cc2ccc(Cl)cc2Cl)C1=O,6.74%
8,COc1cc(SC)ccc1C(=O)Nc1nc(C)cs1,67.9% (active)
9,COc1ccc(-n2c(COc3ccc(C)cc3)nnc2SCC(=O)Nc2ccc(Oc3ccccc3)cc2)cc1,9.67%
10,CCOC(=O)C1=C(N)N2C(=O)C(C)SC2=C(C(=O)OCC)C1c1cc(OC)c(OC)c(OC)c1 (stereo not given),-10.4%
11,CCCc1ccc(-c2csc(NC(=O)Cc3cccs3)n2)cc1,42.5% (active)
12,COc1ccc(N2CCN(CCNS(=O)(=O)c3ccc([N+](=O)[O-])cc3)CC2)cc1,15.2%
13,Cc1ccc(CNC(=O)Nc2nnc([C@H]3C[C@H](O)[C@@H](CO)O3)s2)cc1,46.9% (active)
14,CCOC(=O)c1ccc(NC(=O)CCn2c(=O)oc3ccccc32)cc1,6.76%
15,CCOC(=O)C1CCN(C(=O)C(C)(C)NC(=O)Nc2ccc(F)c(F)c2)CC1,-2.96%
16,COc1ccc(NS(=O)(=O)c2cc(NC(=O)c3ccc(S(=O)(=O)N(C)C)cc3)ccc2N2CCOCC2)cc1,9.06%
17,CCCOC1CCCN(C(=O)c2cc(COc3cncc(Cl)c3)on2)C1 (stereo not given),-19.1%
18,COC(=O)c1cccc(Cn2ccc3ccc(-c4ccc5ccn(C(=O)C6CCCCC6)c5c4)cc32)c1,-12.6%
19,O=C(Nc1nc(-c2ccc3c(c2)OCO3)cs1)c1ccncc1,52.5% (active)
